Hits are enriched below; roughly 18% of the tested compounds scored in any of these assays.
PLK1 PBD inh: inhibitors of human PLK1 polo-box domain binding; Potency, µM, for inactives: max response, negative = inhibition, hits mostly inhibitors; AID 720504; P53350; 360,000 tested, 2.8% active; Plk1 PBD binding of FITC phosphopeptide, fluorescence polarization; note: series mostly up to about 57 µM; nearly all actives have a fitted effect of over 65% in size
VDR inh: vitamin D3 receptor (human) inhibition; P11473; 400,000 tested, 0.93% active; AID 504847; VDR-SRC2-3 peptide fluorescence polarization, 2 h; Potency, µM, without a hit: max response, negative = inhibition, actives largely listed as inhibitors
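VDR–SRC2-3 interaction, FP format. Cmpds 23 nl via pintool, brief spin, 2 h ambient incubation.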
DT40 TDP1 CPT: DT40-hTDP1 cell growth loss with CPT | chicken DT40 Tdp1-/-;hTDP1 cells + 20 nM CPT, ATP luminescence, 48 h | Potency, µM (series often up to 46.2 µM), without a hit: at the highest dose activity change, negative = growth inhibition, actives largely listed as inhibitors | 420,000 tested, 12% active; note: nearly all actives have a fitted effect of over 55% in size
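Cell growth measured by CellTiter-Glo luminescence after a minimum 48 h, 37 C compound exposure with 20 nM CPT in Tdp1-knockout DT40 cells stably expressing hTDP1, seeded 400/well; qHTS titration format.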
TDP1 block: blocks human tyrosyl-DNA phosphodiesterase 1; Q9NUW8; AID 485290; recombinant TDP1, AlphaScreen DNA substrate cleavage; 350,000 tested, 0.28% active; Potency, µM (top dose mostly 130 µM), without a hit: at the highest dose activity change, negative = inhibition, usual class: inhibitors; note: nearly all actives have a fitted effect of over 40% in size
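Compounds were preincubated with Tdp1 (1 nM final) for 15 min at room temperature before substrate (15 nM final) started a 5 min reaction; beads (10 ug/ml final) were then added for 10 min before AlphaScreen detection.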
TDP1 cell noCPT: qHTS for Inhibitors of human tyrosyl-DNA phosphodiesterase 1 (TDP1): qHTS in cells in absence of CPT; DT40 Tdp1-/- hTDP1 cells, no CPT, ATP luminescence, 48 h; Potency, µM (titrated, usually from 46.2 µM), for inactives: top-dose activity change, negative = growth inhibition, most hits filed as inhibitors; 420,000 tested, 15% active; AID 686978, 2013; note: nearly all actives have a fitted effect of over 55% in size
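Cells were dispensed at 400 per well, compounds added by pin tool, plates incubated ≥48 hr at 37 °C, then CellTiter-Glo added for 30 min at room temperature before luminescence reading. Line: DT40 Tdp1-/- complemented with hTDP1; camptothecin omitted.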
KAT2A inh: inhibitors of human GCN5L2 histone acetyltransferase; AID 504327; Q92830; GCN5L2 HAT assay, ThioGlo1 CoA-SH fluorescence; 390,000 tested, 0.21% active; Potency, µM (series often up to 58.9 µM), for the others: at the top dose activity change, negative = inhibition, usual class: inhibitors
Target sequence (Q92830 whole entry, looked up): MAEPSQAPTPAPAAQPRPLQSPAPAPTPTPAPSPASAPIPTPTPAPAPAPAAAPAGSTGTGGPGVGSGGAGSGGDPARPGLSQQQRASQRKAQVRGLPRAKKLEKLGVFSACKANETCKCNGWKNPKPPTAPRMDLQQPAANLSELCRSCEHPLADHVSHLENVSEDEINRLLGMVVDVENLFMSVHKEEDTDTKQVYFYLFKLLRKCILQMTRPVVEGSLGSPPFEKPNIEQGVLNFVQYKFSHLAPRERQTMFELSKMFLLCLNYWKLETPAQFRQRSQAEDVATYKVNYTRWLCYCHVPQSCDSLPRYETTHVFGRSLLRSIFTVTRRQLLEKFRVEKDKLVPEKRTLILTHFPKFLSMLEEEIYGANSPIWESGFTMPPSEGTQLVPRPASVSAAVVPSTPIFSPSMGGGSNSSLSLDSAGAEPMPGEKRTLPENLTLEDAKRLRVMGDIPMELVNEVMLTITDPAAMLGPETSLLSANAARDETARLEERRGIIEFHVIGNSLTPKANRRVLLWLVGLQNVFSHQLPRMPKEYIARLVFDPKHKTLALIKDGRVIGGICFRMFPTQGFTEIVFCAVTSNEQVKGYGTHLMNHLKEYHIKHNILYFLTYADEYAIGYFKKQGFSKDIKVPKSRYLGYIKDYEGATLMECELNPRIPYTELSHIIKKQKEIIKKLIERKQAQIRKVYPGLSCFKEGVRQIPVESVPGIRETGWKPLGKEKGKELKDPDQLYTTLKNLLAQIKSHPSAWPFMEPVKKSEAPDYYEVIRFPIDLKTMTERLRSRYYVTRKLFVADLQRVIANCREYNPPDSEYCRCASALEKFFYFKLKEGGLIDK
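ThioGlo1-coupled HAT assay: 20nM GCN5L2, 70uM acetyl-CoA, 75uM H3(1-25) peptide, pH 7.5. Fluorescence read at 340/540nm at start and after 20 min at room temperature.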
Numbers without * were called inactive; ? = inconclusive; nt = no result given; ! = a repeat was not active; [ ] = dose if it differs, or a comment. Calls come from the whole dose curve; as a rule, active = well fitted curve in the direction sought with a large enough effect; inconclusive = small, poorly fitted or top-dose-only effect, or another doubt; inactive = no such curve, though single readings can be large; an effect the other way counts as inactive or inconclusive. % is set by controls: 0 for no effect and ±100 for the full control effect; potency is the fitted concentration of half-maximal effect.

SMILES | PLK1 PBD inh | VDR inh | DT40 TDP1 CPT | TDP1 block | TDP1 cell noCPT | KAT2A inh
Cc1c(C(=O)NCc2ccccc2C(F)(F)F)sc(=O)n1Cc1ccc(F)cc1 | 3% | nt | 21µM* | nt | ? | nt
N#Cc1ccc(Nc2nc(NCc3ccccc3)nc3ccsc23)cc1 | 4% | nt | 6.5µM* | nt | 1.8µM* | nt
O=C(O)c1cccc(-n2cccc2/C=C2\SC(=O)N(Cc3ccccc3F)C2=O)c1 | ? | -4% | -26% | 8.9µM* | ? | -15%
CCOC(=O)c1c[nH]c2c([N+](=O)[O-])cc(OC)cc2c1=O | -3% | 7% | 7.3µM* | nt | 16µM* | nt
O=C(c1ccncc1)N1CCC2(CCN(Cc3ccncc3)CC2)CC1 | nt | ? | -4% | nt | -10% | 12%
COCCn1c(CN2CCN(C)CC2)nc2c1c(=O)n(C)c(=O)n2C | 2% | -1% | 4% | -2% | 0% | -4%
CCOC(=O)C1CCN(C(=O)COC(=O)c2cccc(NS(=O)(=O)c3ccccc3)c2)CC1 | 1% | -11% | ? | nt | ? | nt
Cc1ccc(C)c(OCCC(=O)OCC(=O)Nc2cccnc2Cl)c1 | -9% | -1% | 15µM* | nt | ? | nt
COc1cc2c(cc1OC)C(COc1ccc(F)cc1)N(C(=O)Cc1ccc(F)cc1)CC2 (stereo not given) | nt | 1% | 26µM* | 3% | 16µM* | 1%
COc1ccc(C2=CC(=O)CC(c3ccc(OC)cc3)C2)cc1 (stereo not given) | -16% | 8% | 8% | -1% | ? | -11%
O=S(=O)(c1ccc2ncsc2c1)N1CCN(c2nc(-c3cccs3)nc3ccccc23)CC1 | nt | -24% | 5% | 1% | ? | nt
CCC(C)c1ccc(NC(=S)NC2CCN(Cc3ccccc3)CC2)cc1 (stereo not given) | -27% | -21% | 8.2µM* | 2% | 7.3µM* | 2%
OC[C@H]1O[C@@H](c2nc3ccc(-c4nc(-c5ccc(Br)cc5)no4)cc3[nH]2)C[C@@H]1O | -1% | nt | 16µM* | nt | 16µM* | nt
Cn1c(=O)n(C)c2cc(NC(=O)c3ccc(F)cc3)ccc21 | -4% | 0% | 6% | 3% | -2% | -5%
COc1ccc(CCNC(=O)c2cc(-c3ccc(C)cc3)nc3n[nH]c(-c4ccccc4)c23)cc1OC | nt | 5% | -22% | 3% | -3% | 1%
CCOC(=O)c1c(NC(=O)CSc2n[nH]c(-c3ccco3)n2)sc(C)c1C | -6% | -2% | -26% | 9% | -27% | -7%
COc1cccc(Nc2ncc3nc(C)c(=O)n(CCc4ccccc4)c3n2)c1 | nt | 8% | 0% | nt | -5% | -10%
CCCNC(=O)C1(C)CCCN(Cc2cccc(C#N)c2)C1 (stereo not given) | 0% | nt | 18µM* | nt | 21µM* | nt
O=C(CCC(=O)N1CCOc2ccccc21)NCc1cccnc1 | -7% | 11% | 1% | nt | -1% | -3%
CC1Cc2cc(S(=O)(=O)N3CCN(c4cccc(Cl)c4)CC3)ccc2N1C(=O)C1CC1 (stereo not given) | -8% | -4% | ? | 1% | ? | -4%
COC(=O)c1ccc(COc2ccccc2/C=C(\C#N)C(=O)Nc2c(C)cccc2C)cc1 | -7% | ? | 13µM* | 0% | 13µM* | -9%
C[C@@H]1CN([C@@H](C)CO)C(=O)CCCn2nncc2CO[C@@H]1CN(C)S(=O)(=O)c1ccc(Oc2ccccc2)nc1 | -13% | nt | ? | nt | ? | nt
O=c1cc(CSc2ccccc2)[nH]c2ccccc12 | -11% | -3% | 26µM* | nt | ? | -10%
O=C1[C@H]2[C@@H](c3ccc(F)cc3)N3C(=O)N(c4cccc(Cl)c4)C(=O)[C@@]3(Cc3ccc(Cl)cc3)[C@H]2C(=O)N1C1CCCCC1 | -27% | -8% | 16µM* | nt | ? | ?
COc1cccc(N2CCN(C(=O)c3ccc4nc(N5CCCCC5)sc4c3)CC2)c1 | -9% | -7% | ? | 4% | 16µM* | -15%
SMILES | PLK1 PBD inh | VDR inh | DT40 TDP1 CPT | TDP1 block | TDP1 cell noCPT | KAT2A inh
ClC1(CNc2ccccc2)CCN(Cc2ccccc2)CC1 | -9% | -3% | -8% | nt | -27% | nt
O=c1[nH]nc(Cc2ccc(-c3ccc(Cl)cc3)o2)c2ccccc12 | -8% | -13% | ? | 6% | ? | -2%
O=C(Nc1ccccc1)c1nc[nH]c1C(=O)Nc1ccccc1F | -10% | nt | ? | nt | 12µM* | nt
COCC1CCCN(C(=O)c2cc(COc3cccc4cccnc34)on2)C1 (stereo not given) | 2% | -5% | -1% | 1% | -1% | ?
OCCCNc1ncnc2c1[nH]c1ccccc12 | -9% | -7% | -10% | nt | -16% | 1%
COc1cccc(NC(=O)CSc2nc(O)c(C/C=C/c3ccccc3)c(=O)[nH]2)c1 | nt | -20% | -6% | nt | ? | -3%
CCc1nc(SCC(=O)O)c(C#N)c2c1CCCC2 | -15% | -16% | -4% | 3% | -14% | -7%
CC(C)(C)c1ccc(-c2noc(CCC(=O)Nc3cccc(Cl)c3)n2)cc1 | nt | 2% | ? | 1% | ? | 1%
CCCCCCN(C(=O)CCCCCN1C(=O)NC(c2ccc([N+](=O)[O-])cc2)C(C(=O)OCc2ccccc2)=C1C)C(C(=O)NCCCC)C1CCCCC1 (stereo not given) | 0% | -2% | ? | 2%[56.1 µM] | 5.8µM* | 1%
COc1ccc(-c2noc(-c3cccc(OC)c3OC)n2)cc1 | nt | -7% | ? | -1% | ? | 3%
COc1cc(C(=O)Nc2ccc(S(=O)(=O)N3CCCCC3C)cc2)cc(OC)c1OC (stereo not given) | 1% | 1% | 21µM* | 4% | ? | -9%
CC(NC(=O)Cc1ccc(S(=O)(=O)N2CCOCC2)s1)c1ccc(Cl)c(Cl)c1 (stereo not given) | -9% | -9% | ? | nt | ? | -5%
CC(=O)Nc1ccc(S(=O)(=O)N(Cc2ccccc2)C(C)C)cc1 | -2% | -14% | 16µM* | 6% | 21µM* | -14%
CCN(CC)CCNC(=O)c1cc2c(=O)n(C)c3ccccc3c2s1 | -12% | 15% | 18µM* | nt | 21µM* | 0%
O=C(CN1C(=O)c2ccccc2C1=O)OCC(=O)c1ccccc1 | 3% | 3% | ? | nt | -33% | -3%

Screening results deposited in PubChem BioAssay by National Center for Advancing Translational Sciences (NCATS).
